Hits are enriched below; roughly 7.8% of the tested compounds scored in any of these assays.
MARV entry inh: Marburg virus entry inhibition; Marburg virus pseudotyped entry inhibition, cell reporter; Potency, µM (doses to about 37.8 µM), hits mostly inhibitors; 1.8% of 300,000 active; AID 540276; calls by dose curve; tested in HEK293 cells
Lassa entry inh: blocks Lassa virus binding to or entry into cells | Lassa virus pseudotype entry inhibition, cell reporter | Potency, µM (titrated, usually from 37.9 µM), actives largely listed as inhibitors | 1.2% of 300,000 active; calls by dose curve; tested in HEK293 cells; also: nearly all actives have a fitted effect of over 50% in size
HCMV inh: inhibitors of human cytomegalovirus. 4.5% of 410,000 active. HFF cells, HCMV-luciferase reporter, 72 h; hits give low values. activity change, negative = inhibition, % at 57.5 µM; in the data active = activity change below about -60%; inconclusive = no clear call, values can overlap the other calls; inactive = above about -39%
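HFF cells seeded 16 h at 37C, treated with compounds, infected with luciferase-reporter HCMV at MOI 1 PFU/cell; luciferase read at 72 h post infection, normalized to buffer-only and Salinomycin controls.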
HCV inhibitor: inhibitors of hepatitis C virus infection; Potency, µM (highest dose often 41.8 µM), hits mostly inhibitors; Huh7.5.1 HCVcc-Cre infection, luciferase reporter, 44 h; 3.4% of 340,000 active; active = well fitted inhibition curve with a large enough effect; inconclusive = small, poorly fitted or top-dose-only effect, or another doubt; inactive = no such curve, though single readings can be large or run the other way
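Cells seeded at 1,000/well and cultured 4 h, then compounds added followed by HCVcc-Cre virus (~0.5 moi). After 44 h further culture, luciferase substrate was added, plates held 15 min at room temperature, and luminescence read for 15 sec.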
Vaccinia Venus: vaccinia inhibition (Venus reporter); 0.46% of 330,000 active; Vaccinia virus Venus reporter expression, fluorescence; Potency, µM (highest dose often 36.5 µM), actives largely listed as inhibitors; AID 720580; calls by dose curve; tested in A549 cells; also: nearly all actives have a fitted effect of over 30% in size
Vaccinia mCherry: vaccinia inhibition (mCherry reporter); Vaccinia virus mCherry reporter infection, fluorescence; Potency, µM (doses to about 36.5 µM), hits mostly inhibitors; 0.63% of 310,000 active; AID 720579; calls by dose curve; tested in A549 cells; also: nearly all actives have a fitted effect of over 35% in size
Numbers stand for hits; i = inactive; ? = inconclusive; nt = not tested or not shown; [ ] = dose if it differs, or a comment.

SMILES	MARV entry inh	Lassa entry inh	HCMV inh	HCV inhibitor	Vaccinia Venus	Vaccinia mCherry
CC1=C[C@@H](C)O[C@@]2(C1)C(=O)Nc1cccc(Br)c12	i	?	nt	nt	nt	nt
NSc1nc(N)c2nc(-c3ccccc3)c(-c3ccccc3)nc2n1	i	i	i	i	i	i
CCn1cnc2sc(C(=O)N(Cc3ccc(N(C)C)cc3)Cc3ccco3)c(C)c2c1=O	5µM	?	i	i	i	nt
Clc1ccc(Cn2cc(/C=N/n3cnnc3)c3ccccc32)cc1	i	?	i	10µM	?	nt
Cc1cccc(NC(=O)CSc2nc(-c3cccs3)cc(C(F)(F)F)c2C#N)c1	?	i	i	nt	i	i
CCn1cnc2cc(NCc3nc4ccccc4n3Cc3ccccc3)ccc21	?	10µM	i	i	i	i
COc1ccc(N2CC(C(=O)Nc3nccs3)CC2=O)cc1 (centres undefined)	i	i	-78.1	i	nt	nt
Cc1ccccc1OCCCCn1c(CO)nc2ccccc21	?	?	-94	11µM	i	i
COc1ccccc1C=NN=C(NN=Cc1ccccc1OC)NN=Cc1ccccc1OC	?	12.6µM	i	12.6µM	?	?
CC1Cc2ccccc2N1S(=O)(=O)c1cccc(C(=O)N2CCN(c3ncccn3)CC2)c1 (centres undefined)	?	?	-98	?	i	1.6µM
CCOC(=O)c1c(CN2CCN(CCO)CC2)n(-c2ccccc2)c2cc(Br)c(O)cc12	?	?	i	?	?	i
CN(CC(=O)Nc1ccc(Cl)cc1)S(=O)(=O)c1cccc2cccnc12	nt	nt	i	?	i	i
Cc1nn(-c2ccccc2)c(C)c1C(=O)OCC(=O)NC(=O)NC1CCCC1	i	i	i	8.91µM	?	nt
O=C1CN(C(=O)CSc2nc3ccccc3n2CCc2ccccc2)c2ccccc2N1	?	i	-60	i	i	i
COc1cc2cc(CNc3ccc(C)cc3)c(=O)n(CC(=O)Nc3ccc(C(C)C)cc3)c2cc1OC	nt	i	-104.5	nt	i	i
Cc1nc2ncccn2c1-c1csc(Nc2ccc(N(C)C)cc2)n1	?	i	-65	i	?	?
COc1ccc2c(C)c(CC(=O)NCCc3ccc(Cl)cc3)c(=O)oc2c1C	i	i	i	nt	i	i
Cc1ccc(C(=O)N/C(=C\c2ccc(-c3ccc(Cl)cc3)o2)C(=O)NCCCN(C)C)cc1	6.3µM	?	-72	?	13µM	?
Cn1c(=O)c2c(nc(NCc3ccccc3)n2CCCc2ccccc2)n(C)c1=O	?	?	i	?	i	nt
C=CC1CN(C(=O)OCC(Cl)(Cl)Cl)C2CC3c4ccc(OC)cc4NC3C3CC1C2CO3 (centres undefined)	nt	nt	nt	10µM	i	i
COc1ccc(C)cc1NC(=O)COC(=O)c1c(C)nn(-c2ccccc2)c1C	nt	nt	i	12.6µM	nt	nt
Cc1cc(C)c(C)c(S(=O)(=O)NCC(=O)NCC2CCCCC2)c1C	?	i	-62	i	i	?
O=C(Nc1nc(-c2ccccn2)cs1)c1cc(S(=O)(=O)N2CCOCC2)ccc1F	nt	nt	i	?	nt	nt
COc1cccc(CNC(=O)CN2C(=O)COc3ccc(S(=O)(=O)Nc4ccccc4)cc32)c1	nt	i	i	nt	i	i
Cc1ccc(S(=O)(=O)c2nc(S(=O)(=O)c3ccccc3)sc2N2CCN(C)CC2)cc1	nt	nt	-99	i	nt	nt
SMILES	MARV entry inh	Lassa entry inh	HCMV inh	HCV inhibitor	Vaccinia Venus	Vaccinia mCherry
CCCOc1ccccc1C1CC(=O)Nc2cc3c(cc21)OCCO3 (centres undefined)	2.8µM	?	nt	2.5µM	?	?
Cc1ccc(Cl)c(OCC(=O)Nc2ccc3c(c2)OCCO3)c1	?	i	i	10µM	i	i
O=C(CN1CCSC1=O)N1CCN(S(=O)(=O)c2ccccc2)CC1	nt	nt	i	i	nt	nt
CCN(CC)S(=O)(=O)c1ccc(-c2ccc(S(=O)(=O)N(CC)CC)cc2)cc1	?	?	-64	?	nt	nt
CSc1ccc(-c2ccc3c(c2)CC(CNC(=O)Cn2nc(C)nc2C)O3)cc1 (centres undefined)	nt	nt	nt	nt	i	i
Cc1csc(NC(=O)c2cc3c(s2)CCCCC3)n1	?	2.24µM	?	?	?	nt
Cc1c(Cl)cccc1NC(=O)NCCOCCn1c(=O)oc2ccccc21	i	i	i	nt	i	i
Cc1cc(C(=O)Nc2cccc(F)c2)c2c(C)nn(-c3cccc(Cl)c3C)c2n1	nt	?	i	nt	i	i
CC(NS(=O)(=O)c1cccc(C(=O)NCc2ccncc2)c1)c1ccccc1 (centres undefined)	nt	nt	-100	i	nt	nt
C=CCOc1ccc(/C=N/Nc2ccccn2)cc1OC	?	i	i	14µM	i	i
CCCCC(=O)NC(c1ccc([N+](=O)[O-])cc1)c1c(O)ccc2ccccc12 (centres undefined)	?	?	-98.8	?	?	?
CCC(Sc1nnc(C)n2c1cc1sccc12)C(=O)Nc1ccccc1F (centres undefined)	nt	i	-64.3	nt	i	i
Cc1ccc(C)n1-c1nnc(N2CCC(C(=O)Nc3ccccc3Br)CC2)s1	i	i	i	nt	i	i
CN(C)S(=O)(=O)c1cc(NC(=O)c2ccc(-n3ccnc3)c([N+](=O)[O-])c2)ccc1Cl	?	?	-71	?	i	i
O=C(COC(=O)Cc1ccc(Br)cc1)NCC1CCCCC1	i	i	?	i	i	i
O=C1OCCC1Sc1nnc2c(n1)[nH]c1ccccc12 (centres undefined)	nt	nt	nt	nt	i	i
CCNC(=S)N1CCN(c2ccc([N+](=O)[O-])cc2)CC1	i	i	i	i	i	i
O=C(NN1C(=O)c2ccc(-c3ccc4c(c3)C(=O)N(NC(=O)c3cccnc3)C4=O)cc2C1=O)c1cccnc1	i	i	-77	i	i	i
c1ccn(-c2ncnc3sc4c(c23)CCCC4)c1	i	i	?	i	i	nt
COc1ccc(C[C@@H]2OC3(C=CC(=O)C=C3)O[C@H]2Cc2ccc(OC)cc2)cc1	2.5µM	?	nt	4µM	10µM	?
Cc1ccc(-n2ncc3c(N4CCCC4)ncnc32)c(C)c1	i	i	i	i	nt	nt
O=C(NCc1ccccc1)C(c1ccccc1)N(Cc1cccs1)C(=O)c1cnccn1 (centres undefined)	21µM	i	i	i	nt	nt
COc1ccc(N(Cc2cccs2)C(=O)Nc2cccc(Cl)c2)cc1	i	i	i	nt	i	i
Cc1ccc(NC(=O)c2ccc(N3CCOCC3)c([N+](=O)[O-])c2)cc1S(=O)(=O)N1CCOCC1	?	i	-98	3.5µM	i	i
O=C(c1cccc(N2CCCC2=O)c1)N1CCC(Oc2cccc(CN3CCN(c4ccccn4)CC3)c2)CC1	nt	nt	nt	nt	i	?
CCc1ccc(NC(=O)CCNS(=O)(=O)c2ccc3c(c2)CCCC(=O)N3)cc1	nt	?	i	nt	i	i
CCOc1ccccc1C(=O)Nc1cc2c(cc1N1CCCCC1)n(C)c(=O)n2C	i	?	i	nt	i	i
CN1CCN(c2ccc(Cl)cc2NC(=O)c2ccc(=O)n(C)n2)CC1	?	i	i	?	i	i
CCN(CC)C(=O)Cn1cc(S(=O)(=O)CC(=O)Nc2ccc(C(N)=O)cc2)c2ccccc21	nt	nt	i	0.56µM	nt	nt
CC1CCCCN1Cc1nc2c(c(=O)n(C)c(=O)n2C)n1Cc1ccc(Br)cc1 (centres undefined)	i	i	i	nt	i	i

Source: PubChem
